Results on 92 molecules are retold here after PubChem BioAssay AID463173 (ICCB-Longwood Screening Facility, Harvard Medical School, 2010).

The campaign covered roughly 52,000 compounds. About 4,300 (8.3%) were called active. The entries come from a sample that favours actives as a whole. Unmarked numbers belong to inactive results. Cut-off read from the data, not from the text of the source: active = survival mostly below about 52% (no sharp cut-off); inactive = mostly above about 56%.

The assay relates to DeltatarO mutant. Briefly: S. aureus survival, RN4220 and DeltatarO strains – OD600, teichoic acid synthesis inhibitors, primary screen (AID 463173). The following applies: S. aureus RN4220 wild type/DeltatarO growth, OD600, 18 h, stronger effect = lower value, screened at 18.75 µg/mL (by protocol).
Regarding `COC(=O)c1ccc(CSc2nc3c(c(=O)[nH]2)CCC3)cc1`, the survival was 85%.

Turning to `CCCOc1cccc(C(=O)Nc2ccc(-c3nc4ccccc4o3)cc2)c1`, the survival is 77%. For the molecule `Cn1c(=O)oc2cc(S(=O)(=O)NC(Cc3ccccc3)C(=O)NCc3ccccc3Cl)ccc21` (configuration not stated), the survival is 110%. For `COc1ccc(-n2nc(C(=O)Nc3cccc(C(F)(F)F)c3)c3c4ccccc4n(C)c3c2=O)cc1`, the survival was 78%. Consider `CCn1c(=O)c2cc(C(=O)Nc3cc(C)c(Cl)cc3OC)sc2c2ccccc21`, for which the survival is 69%. Consider `CC(=O)Nc1cc(C(=O)NCc2ccc(C)cc2)ccc1Sc1ccc(C)cc1`, for which the survival was 96%. Then `O=C(Nc1cc(C(F)(F)F)ccc1Cl)c1cc(S(=O)(=O)NCc2ccccc2)ccc1F`, with 55%; and `CCOC(=O)c1cccc(NC(=O)C(CC(C)C)N2Cc3ccccc3C2=O)c1` (configuration not stated), with 128%; and `O=C(CCCN1C(=O)C(c2ccccc2)Oc2cccnc21)Nc1ccccc1C(F)(F)F` (configuration not stated), with 100%.

Take `CCn1cc(S(=O)(=O)c2ccc(C)cc2)c(=O)c2cc(F)c(N3CCCCCC3)cc21`: the survival was 90%.

For the molecule `CC(=O)N1CCN(c2ccc(NC(=O)COc3ccc(Cl)c(C)c3)cc2)CC1`, the survival is 68%. As for `CC1=C(C(=O)OCC2CCCCC2)C(c2ccc(Cl)cc2Cl)CC(=O)N1` (configuration not stated), the figure is 82%; as for `CCc1ccc(Cc2cnc(NC(=O)c3ccc4c(c3)CC(c3ccccc3)OC4=O)s2)cc1` (configuration not stated), 51%. With `COc1cccc(-n2c(C)nc3cc(C(=O)O)ccc32)c1`, the survival was 177%. Take `COc1ccc(N(C)C(=O)c2cc3c(s2)-c2c(C)cccc2OC3)c(OC)c1`: the survival was -1% (active). As for `CCc1ccccc1NC(=O)CCc1c(C)nc2cc(-c3ccccc3)nn2c1C`, the figure is 59%; as for `C=CCNC1CCS(=O)(=O)C1` (configuration not stated), 98%. In the case of `CC(C)c1ccc(-c2noc(C3CCCN(C(=O)c4ccccc4)C3)n2)cc1` (configuration not stated), the survival was 86%. As to `COc1ccc(Cl)cc1NC(=O)NCc1noc2ccccc12`, the survival is 35%.

Turning to `Cc1ccccc1C(=O)NCCc1sc(-c2ccc(Cl)cc2)nc1C`, the survival is 100%. Regarding `Cc1ccc(NC(=O)C2CCCN(c3cnccn3)C2)cc1Cl` (configuration not stated), the survival is 75%. On to `CCc1ccc2[nH]c(=O)c(CN(CCCN3CCOCC3)C(=S)NC)cc2c1`, for which the survival was 88%. For `COc1ccc(C2Nc3ccccc3-n3c(-c4ccccc4)c4c(=O)n(C)c(=O)n(C)c4c32)cc1` (configuration not stated), the survival was 79%. As for `COCCn1c(C)cc(O)c(C(c2cccc(F)c2)N2CCN(c3ccccc3)CC2)c1=O` (configuration not stated), the figure is 93%; as for `Cc1ccc(CNC(=O)C2CCCN(c3nn4cc(-c5ccc(C)cc5)nc4s3)C2)cc1` (configuration not stated), 93%; as for `Cc1[nH]n2c(=O)cc(-c3ccccc3Cl)nc2c1-c1ccccc1`, -3% (active). For the molecule `CC1CC(C)CN(C(=O)c2ccc(Cl)cc2)C1` (configuration not stated), the survival is 96%. As to `CC1(c2ccc(Cl)cc2)CC(C)(C)N(C(=O)c2ccccc2)c2ccccc21` (configuration not stated), the survival was -4% (active). As to `O=c1ccn2c(n1)OC1C(O)C(CO)OC12` (configuration not stated), the survival was 83%. In the case of `COc1ccc(C2=C(C)C(N3CCC(C(=O)NCc4ccc(C)o4)CC3)=NS2(=O)=O)cc1`, the survival is 74%.

As for `CCC1CCCCN1Cc1cn2c(-c3ccc(Br)cc3)nnc2s1` (configuration not stated), the survival was 80%. As for `CCn1c(=O)c2sccc2n2c(CCC(=O)N3CCN(c4ccc(C(C)=O)cc4)CC3)nnc12`, the figure is 65%; as for `Cc1ccccc1Nc1c(-c2ccco2)nc2c(C)cccn12`, 25% (active). In the case of `COc1ccc(NC(=O)CSc2nc3cc(OC)c(OC)cc3c3nc(-c4ccccc4)nn23)cc1Cl`, the survival is 123%.

Take `CN(C)c1ccc(-n2c(CCC(=O)O)ccc2-c2ccccc2)cc1`: the survival was 60%. As for `OCc1cnc(SCc2ccccc2F)n1Cc1ccc(F)cc1`, the survival was 87%. With `Nc1ccc2nc(SCCOc3ccccc3)sc2c1`, the survival was 88%. As for `O=C(CCCc1nc(-c2ccccc2)no1)Nc1cc(C(F)(F)F)cc(C(F)(F)F)c1`, the figure is 19% (active); as for `CCN1CCN(c2cc(C)c3cc(NC(=O)c4cc(OC)cc(OC)c4)ccc3n2)CC1`, 47% (active). Then `COc1ccc(-c2nnc(SCC(=O)N(C)C3CCCCC3)o2)cc1OC`, with 86%; and `O=C(C1CCCCC1)N(Cc1cccnc1)c1nc2c(F)cc(F)cc2s1`, with 88%; and `O=C(c1ccc2c(c1)N(Cc1cccc(Cl)c1)C(=O)c1ccccc1S2(=O)=O)N1CCCC1`, with 115%.

Consider `Cc1ccc(C(=O)NCc2ccccc2)cc1NC(=O)c1nsc2ccccc12`, for which the survival is 84%. Take `O=S1(=O)CCC(N2C(=S)SC3CS(=O)(=O)CC32)C1` (configuration not stated): the survival is 96%.

Consider `O=S(=O)(Nc1ccc2nc(-c3ccc(F)cc3)oc2c1)c1ccccc1`, for which the survival was 32% (active).

Regarding `Cc1ccc(C)c(NC(=O)/C(C#N)=C/c2ccc(C(C)C)cc2)c1`, the survival was 66%. On to `CC(=O)Nc1cccc(NC(=O)CSc2ccc(-c3sc(-c4ccccc4)nc3C)nn2)c1`, for which the survival is -14% (active). Then `CC(=O)N1CCCc2cc(S(=O)(=O)N3CCCC(C(=O)Nc4cccc(F)c4)C3)ccc21` (configuration not stated), with 87%; and `CCCN(C(=O)c1cc2c(=O)oc3ccccc3c2s1)c1ccccc1C`, with 54%.

Regarding `CC1CCC(Nc2nnnn2-c2ccccc2)CC1` (configuration not stated), the survival is 87%.

Regarding `CC(C)OC(=O)c1cc2c(ccn2C)n1CCC#N`, the survival is 96%.

Consider `COc1cccc(-c2nc3c(c(SCC(=O)Nc4cc(C)ccc4C)n2)Cc2c(CO)cnc(C)c2O3)c1`, for which the survival was 77%.

Regarding `COc1ccc(NC(=O)CCCSc2nc(-c3ccco3)cc(C(F)(F)F)n2)c(OC)c1`, the survival is 16% (active).

With `COc1ccc(NC(=O)Cn2cc(C(=O)C3CCCCC3)c3ccccc32)cc1`, the survival was 71%.

In the case of `CCCCCCSc1nc(N)c2c3c(sc2n1)CCCC3C` (configuration not stated), the survival is -7% (active). `CCc1ccc(NC(=O)c2oc3c(c2C)-c2[nH]ncc2CC3)cc1`: the survival is 48%. On to `COc1ccc(S(=O)(=O)NCCc2cn3ccsc3n2)cc1`, for which the survival was 86%. As for `CCCCc1c(C)[nH]c2ccccc2c1=O`, the figure is 83%. For the molecule `O=C(Nc1ccc(S(=O)(=O)N2CCCCC2)cc1)C1CCCCC1`, the survival is 97%.

With `COCCNC(=O)C(=O)NCC(c1ccc2c(c1)OCO2)N1CCOCC1` (configuration not stated), the survival was 0% (active).

Regarding `COc1ccc(NC(=O)c2ccco2)cc1NC(=O)c1cc(Cl)ccc1OC`, the survival was 49%.

On to `O=C(Cn1cc(SCc2ccc(F)cc2)c2ccccc21)N1CCCCC1`, for which the survival was 79%. Turning to `Cc1cc(C)c2oc(C(=O)NCCc3ccc(S(N)(=O)=O)cc3)cc(=O)c2c1`, the survival is 63%. As for `CCCn1c2ccccc2c2cnn(CC(=O)NCc3ccccc3Cl)c(=O)c21`, the survival was 108%.

As for `Cc1ccc(Nc2c(-c3ccc(N(C)C)cc3)nc3ccccn23)cc1`, the survival was 131%. Turning to `COc1ccc(CCNC(=O)c2ccc(-n3c(C)cc4c3CCCC4)cc2)cc1OC`, the survival is 74%. `Cc1cc(=O)n2nc(N3CCC(C(=O)NCCCOC(C)C)CC3)sc2n1`: the survival was 100%.

Turning to `COc1cccc(CNc2nc3c(-c4ccccc4)nnn3c3ccccc23)c1`, the survival is 84%. `CN1CCN(c2ncc3c(n2)CCN(Cc2ccccc2Cl)C3)CC1`: the survival is 79%. As for `Cc1ccc(S(=O)(=O)c2nc(-c3ccc(F)cc3)oc2N2CCN(c3ccccc3)CC2)cc1`, the survival was 107%.

For the molecule `O=C(Cn1c(CC(=O)N2CCCC2)nc2ccccc21)NCc1ccccc1`, the survival was 64% (active). As for `CCOc1ccc(CNC(=O)c2ccc3c(Cl)c4c(nc3c2)CCCC4)cc1`, the survival is 75%. On to `CCC(=O)Nc1sc2c(c1C(=O)Nc1ccc(Br)cc1)CCCCC2`, for which the survival is 135%. `O=C(Cn1c(=O)n(-c2ccccc2)c(=O)c2ccc(C(=O)NCc3ccc4c(c3)OCO4)cc21)Nc1ccc(Br)cc1`: the survival is 79%. With `CCN(CC)c1cc(C)c2cc(NC(=O)c3cccc(OC)c3OC)ccc2n1`, the survival was 95%. For `O=C(OCc1ccccc1Cl)c1ccc(-c2nnn(Cc3ccccc3)n2)cc1`, the survival is 52%.

On to `COc1cc(OC)c(NC(=O)c2c3c(nc4ccccc24)C(=O)N(C2CCCCC2)C3)cc1Cl`, for which the survival is 60%. Then `CC1CCCCN1CCCNC(=O)c1[nH]c2ccccc2c1Sc1ccc(Cl)cc1` (configuration not stated), with 1% (active). With `COC(=O)c1c(SCC(=O)Nc2ccccc2OC)[nH]c2ccccc2c1=O`, the survival was 55%. Take `CC(C(=O)O)N1C(=O)NC2NC(=O)NC21` (configuration not stated): the survival was 54% (active).

Consider `COc1ccc(C2CC(=O)c3cc(-c4nc(-c5cccc([N+](=O)[O-])c5)cs4)c(=O)n(-c4ccc(C)c(C)c4)c3C2)cc1` (configuration not stated), for which the survival was 156%. For the molecule `Cc1ccc(-n2nc(C(=O)NCc3ccc(F)cc3Cl)c3c4ccccc4n(C)c3c2=O)cc1`, the survival was 131%. Regarding `CCc1ccccc1NC(=O)c1cnn2c(C(F)(F)F)cc(-c3ccc(OC)c(OC)c3)nc12`, the survival was 46% (active). With `Cc1cc(C)c2nc(NCCNC(=O)C3CCCCC3)c(C#N)cc2c1`, the survival was 93%. As to `CC(C)Oc1cccc(C(=O)Nc2ccc(-c3nc4cc(Cl)cc(Cl)c4o3)cc2)c1`, the survival is 55%.

On to `CCc1nn2c(=O)cc(COC(=O)C(CC)c3ccccc3)nc2s1` (configuration not stated), for which the survival is 92%.

As to `Cc1csc2nc(-c3cccc(NC(=O)c4c(F)cccc4F)c3)cn12`, the survival is 128%. Take `COc1ccc(C)cc1NC(=O)COc1cc(=O)n(C)c2ccccc12`: the survival is 90%. As for `COc1ccc(-c2noc(-c3ccc(NC4CCCCC4)c([N+](=O)[O-])c3)n2)cc1OC`, the figure is 68%; as for `Cc1ccc2c(CC(=O)Nc3nnc(C(C)C)s3)coc2c1C`, 101%. Take `NC(=O)c1c(NC(=O)c2noc3c2CCCC3)sc2c1CCCC2`: the survival is 40% (active). `COc1ccc(-n2c(SCc3nc(-c4ccc(Cl)cc4)no3)nnc2-c2ccncc2)cc1`: the survival was 49% (active).
